In PubChem BioAssay AID743266 (National Center for Advancing Translational Sciences (NCATS), 2014) one finds Potency data, which are given here for 95 compounds.

Where “and” joins values, the source holds several entries; their conditions need not be identical. Equal entries are not always repeated. The campaign covered roughly 410,000 compounds. About 310 (0.076%) were called active. Where a call stands in place of a potency, no number is given. Roughly 2% stayed inconclusive and do not appear here. Calls come from the whole dose curve; as a rule, active = well fitted activation curve with a large enough effect; inconclusive = small, poorly fitted or top-dose-only effect, or another doubt; inactive = no such curve, though single readings can be large or run the other way. This excerpt belongs to a sample that is enriched for actives. A structure can be active in one record and inactive in another.
Potency is the fitted concentration of half-maximal effect.

In this experiment the target is Parathyroid hormone/parathyroid hormone-related peptide receptor (Homo sapiens) (UniProt Q03431). The experiment in a line: qHTS for PTHR1 Agonists: Primary Screen. Note: nearly all actives have a fitted effect of over 55% in size. The conditions noted are these: HEK293 GP2 PTHR1 cells, GloSensor cAMP luminescence, 1 h; series mostly up to 115 µM. The text has this: The goal of the proposed studies is to discover new compounds that act as potent agonists on the parathyroid hormone receptor type-1 (PTHR1). The PTHR1 plays critical roles in maintaining blood calcium and phosphate levels, as well as in controlling bone remodeling. PTHR1 agonists could thus be useful for treating diseases such as hypoparathyroidism and osteoporosis. In the former disease, an agonist drug would help maintain normal blood calcium and phosphate levels under conditions of parathyroid hormone deficiency. In the latter disease, an agonist drug would stimulate new bone formation and thus reduce the risk of fracture, under conditions of bone fragility, as occurs in aging.
Sequence of Parathyroid hormone/parathyroid hormone-related peptide receptor (Homo sapiens) (Q03431 whole entry, looked up): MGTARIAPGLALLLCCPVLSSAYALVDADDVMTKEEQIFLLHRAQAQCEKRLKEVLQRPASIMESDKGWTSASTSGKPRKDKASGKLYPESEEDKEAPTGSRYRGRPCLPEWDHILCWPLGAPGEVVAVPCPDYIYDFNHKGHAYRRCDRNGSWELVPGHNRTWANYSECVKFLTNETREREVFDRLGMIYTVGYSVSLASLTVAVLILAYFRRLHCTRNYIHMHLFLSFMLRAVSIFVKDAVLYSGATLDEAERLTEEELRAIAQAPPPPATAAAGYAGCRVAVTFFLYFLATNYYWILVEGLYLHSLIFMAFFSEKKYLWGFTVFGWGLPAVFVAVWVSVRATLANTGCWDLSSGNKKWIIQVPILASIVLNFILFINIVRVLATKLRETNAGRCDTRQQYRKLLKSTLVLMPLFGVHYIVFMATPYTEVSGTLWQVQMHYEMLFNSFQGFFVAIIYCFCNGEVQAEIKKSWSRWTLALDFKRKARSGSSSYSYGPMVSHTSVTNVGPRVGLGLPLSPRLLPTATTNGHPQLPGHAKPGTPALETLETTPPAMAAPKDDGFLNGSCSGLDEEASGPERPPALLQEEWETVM
To that end, we performed a quantitative high-throughput screening (qHTS) of the Molecular Libraries Probe Centers Network (MLPCN) compound libraries at the NIH Chemical Genomics Center (NCGC) for the parathyroid hormone receptor type-1 (PTHR1) using a unique HEK-293-derived cell line (GP2) that expresses the PTHR1 and a glosensor cAMP reporter construct.
NIH Molecular Libraries Probe Production Centers Network [MLPCN]
NIH Chemical Genomics Center [NCGC]
Assay Submitter (PI): Thomas Gardella, Massachusetts General Hospital
4 microL are dispensed into a 1536-well micro plate to yield 3,000 cells/well. The plates are then incubated overnight, after which 4 microL of 0.5 mM of BIoTium Luciferin plus 0.5 mM IBMX are added. They are then incubated at 37 degree for one hour before 23 nL of compounds are added through pinning and then incubated at 37 degree again for another hour. After the plates are kept at room temperature for 15 min before they are read on the ViewLux to measure luminescence.
`Cc1ccc(CNC(=O)CCc2c(C)nc3nc(CNC(=O)OC(C)(C)C)nn3c2C)cc1`: the Potency result is “inactive”.
As for `CCC(C)c1ccc2oc(-c3ccc(NC(=O)c4cc5ccccc5o4)cc3)nc2c1` (stereo not given), the entry is “inactive”; as for `Cc1ccc(Cn2c(=O)n(-c3ccc(C)cc3)c(=O)c3c2c2cc(C)ccc2n3C)cc1`, “inactive”.
As for `Cc1ccc(Cn2c(C)c3cnn(CC(=O)NCc4ccccc4)c(=O)c3c2C)cc1`, the entry is “inactive”; as for `COc1cccc(CNC(=O)CCC(=O)N2CC3CCCN3c3ccccc32)c1` (stereo not given), “inactive”.
As for `COc1ccc(NC(=O)CSC2=Nc3ccccc3C3=NC(CC(=O)NCc4ccccc4OC)C(=O)N23)cc1Cl` (stereo not given), the entry is “inactive”; as for `COc1ccc(N(C)C(=O)C2CCN(S(=O)(=O)c3cc(Br)cc4c3N(C(C)=O)CC4)CC2)cc1`, “inactive”; as for `COc1ccccc1C(=O)OCc1cc(=O)n2nc(-c3cccs3)sc2n1`, “inactive”.
As for `COc1ccc(-n2c(SCC(=O)Nc3ccc(Cl)c(C)c3)nc3n[nH]c(C)c3c2=N)cc1`, the Potency result was “inactive”.
On to `Cc1ccc(Cc2cnc(N)s2)o1`, for which the Potency is 3.55 µM (active).
As for `CSc1nn(Cc2cccc(C)c2)c(N)c1S(=O)(=O)c1ccccc1`, the entry is “inactive”; as for `Cc1[nH]c2ccccc2c1C(c1ccccc1)c1cccs1` (stereo not given), “inactive”; as for `COc1ccccc1-c1cc2nc(C)c(CCC(=O)NC3CCCCC3)c(C)n2n1`, “inactive”.
As for `COc1ccc(OC)c(NC(=O)CN2CCCN(Cc3cc(C)ccc3C)S2(=O)=O)c1`, the entry is “inactive”.
As for `Cc1cccc(N2CCN(c3ccc(C(=O)O)cc3NC(=O)c3ccccc3F)CC2C)c1` (stereo not given), the entry is “inactive”; as for `COc1cccc(CNC(=O)C2CCN(S(=O)(=O)c3ccc4c(ccn4C)c3)CC2)c1`, “inactive”.
Turning to `NS(=O)(=O)c1ccc(CCNC(=O)CCCCCn2c(=O)[nH]c3ccccc3c2=O)cc1`, the Potency result was “inactive”.
As for `Cc1ccc(CNC(=O)CCC(=O)N2Cc3ccccc3Oc3ncccc32)cc1`, the entry is “inactive”; as for `O=C(CSc1nccn1Cc1ccc(F)cc1)NCc1ccccc1`, “inactive”.
Consider `CCC(=O)N1CCc2cc(S(=O)(=O)NC(Cc3ccccc3)C(=O)NCc3ccccc3)ccc21` (stereo not given), for which the Potency result was “inactive”.
Consider `CC(=O)c1ccc(N2CCN(c3nc4c(S(=O)(=O)c5ccccc5)nnn4c4ccc(Cl)cc34)CC2)cc1`, for which the Potency result was “inactive”.
As for `COc1cc(NC(=O)c2nc3ccccc3nc2C)cc(OC)c1OC`, the entry is “inactive”.
As for `CC(C)(C)c1ccc(C(=O)NCC(c2ccco2)S(=O)(=O)c2ccc(F)cc2)cc1` (stereo not given), the entry is “inactive”; as for `CCOC(=O)c1c(S(=O)(=O)N2CCCC(C(=O)NCc3ccc(F)cc3)C2)c(C)n(CC)c1C` (stereo not given), “inactive”; as for `COc1ccccc1C(=O)Nc1c(C(=O)N(C)Cc2ccccc2)sc2nc(C)c(Cl)c(C)c12`, “inactive”.
As to `CCCC12CN3CC(CCC)(CN(C1)C3c1c[nH]c3ccc(OC)cc13)C2=O` (stereo not given), the Potency entry is “inactive”.
On to `CN1C(=O)c2ccccc2Sc2ccc(NC(=O)Cc3ccc(Cl)cc3)cc21`, for which the Potency entry is “inactive”.
As for `CCCS(=O)(=O)N1CCC(n2c(C(F)(F)F)nc3cccnc32)CC1`, the entry is “inactive”; as for `C=Cc1ccc(Cn2c(C(=O)O)c(CNC3CCCC3)c3ccc(C)cc32)cc1`, “inactive”.
As for `CCN(CC)S(=O)(=O)c1ccc2c(c1)nc(CN(C)C(=O)Nc1ccc(Cl)cc1)n2C`, the entry is “inactive”; as for `Cc1cc(C)cc(NC(=O)Cn2c(=O)c3ccccc3n3nncc23)c1`, “inactive”.
As for `COc1cccc(CNC(=O)C2CCC(CNS(=O)(=O)c3cccs3)CC2)c1` (stereo not given), the entry is “inactive”; as for `CCOc1ccc(C(=O)c2cn(Cc3ccccc3OC)c3ccc(F)cc3c2=O)cc1`, “inactive”.
Take `COc1ccc(S(=O)(=O)N2CCN(c3ccc(F)cc3)CC2)cc1-c1noc(C)n1`: the Potency entry is “inactive”.
As for `CCOC(=O)c1ccccc1NC(=O)c1sc2nc(-c3ccc(F)cc3)cn2c1C`, the Potency result is “inactive”.
As for `Cc1cc(C)c(NC(=O)CSc2nc3nccnc3c(=O)n2CCc2c[nH]c3ccccc23)c(C)c1`, the entry is “inactive”; as for `Cc1ccc(C)c(NC(=O)Cn2ccn(-c3ccc(F)cc3)c(=O)c2=O)c1`, “inactive”.
`O=C(NCCCO)c1nn(-c2ccc(Cl)cc2)nc1CO`: the Potency result was “inactive”.
As for `Cc1c(NC(=O)c2cc(=O)c3ccccc3o2)c(=O)n(-c2ccccc2)n1C`, the entry is “inactive”; as for `COc1cccc(-c2n[nH]c3c2C(c2cccc(O)c2)N(C)C3=O)c1` (stereo not given), “inactive”.
Turning to `CCOc1ccc(CNC(=O)C2CCCN(S(=O)(=O)N(CC)c3ccc(OCC)cc3)C2)cc1` (stereo not given), the Potency entry is “inactive”.
As for `CCc1ccc(NC(=O)CCS(=O)(=O)c2cc3c(cc2Cl)NC(=O)CO3)cc1`, the entry is “inactive”; as for `CCCN1CCN(CCCNC(=O)Cn2nc(CC)n3c(cc4occc43)c2=O)CC1`, “inactive”; as for `Cc1cccc(N2CCN(C(=O)Cn3ncc4c5ccccc5n(C)c4c3=O)CC2C)c1` (stereo not given), “inactive”.
Take `CCN1CCN(CCCNC(=O)c2cnn(-c3ccc(C)cc3C)c2C2CCN(C(=O)OC(C)(C)C)CC2)CC1`: the Potency result is “inactive”.
As for `Cc1ccccc1OCCSc1nc2ccc(NC(=O)c3ccco3)cc2s1`, the entry is “inactive”; as for `Cc1ccccc1-c1nc2scc(CCNC(=O)C(=O)Nc3ccc(F)cc3F)n2n1`, “inactive”; as for `Cc1ccc(-c2cnc(NCc3ccc(C(C)C)cc3)n2C)cc1`, “inactive”.
As for `Cn1c(=O)c(C(=O)O)nn(-c2ccccc2)c1=O`, the entry is “inactive”; as for `COc1ccc(C)cc1NC(=O)C(=O)NCCc1sc(-c2cccc(C)c2)nc1C`, “inactive”; as for `Cc1nc2ccn(Cc3cccnc3)c(=O)c2cc1C(=O)N1CCN(c2ccccc2F)CC1`, “inactive”.
Consider `COc1ccc(NC(=O)C2CCN(c3ccc(Sc4ccc(C)cc4)nn3)CC2)c(OC)c1`, for which the Potency result is “inactive”.
As for `CCC(=O)N1c2ccccc2CC1C(=O)N1CCN(c2ccccc2F)CC1` (stereo not given), the entry is “inactive”; as for `CCOc1ccccc1CNC(=O)c1ccc(-n2c(C)cc3c2CCC(C)C3)cc1` (stereo not given), “inactive”; as for `Cc1oc2ccc(O)c(CN3CCOCC3)c2c1C(=O)Nc1cccc(Cl)c1C`, “inactive”.
As for `CSc1ccc(CCNC(=O)c2cnn(-c3ccccc3)c2-n2cccc2)cc1`, the entry is “inactive”; as for `Cc1c(Cl)cccc1NC(=O)N1CCN(C(=O)c2nsc3ccccc23)CC1`, “inactive”.
For `COCCNS(=O)(=O)c1cc(-c2nn3c(C)nnc3c3ccccc23)ccc1C`, the Potency result was “inactive”.
As for `COc1cc(C(=O)NCCS(=O)(=O)N2CCN(c3ccccc3)CC2)cc(OC)c1OC`, the entry is “inactive”.
As for `Cn1c(=O)[nH]c(=O)c2c1nc(NCCc1ccccc1)n2Cc1ccc(F)cc1`, the entry is “inactive”.
For the compound `CCCc1nn2c(=O)cc(COC(=O)c3ccc(NC(=O)COc4ccc(F)cc4)cc3)nc2s1`, the Potency entry is “inactive”.
As for `CCOC(=O)C1CCN(c2ncnc3c2c(-c2ccccc2)cn3-c2cccc(C)c2)CC1`, the entry is “inactive”.
Consider `CCN(CC)S(=O)(=O)c1ccc2c(c1)c(=O)c(C(=O)N1CCN(c3cccc(Cl)c3)CC1)cn2C`, for which the Potency result was “inactive”.
Take `CCOC(=O)N1CCc2c(sc3c2C(=O)NC(c2ccccc2F)N3)C1` (stereo not given): the Potency entry was “inactive”.
As for `COc1ccc(N2CCN(Cc3nc4c(c(=O)[nH]c(=O)n4C)n3Cc3ccc(Cl)cc3)CC2)cc1`, the entry is “inactive”.
As for `CCOCCCNC(=O)c1cn(CC)c2ccc(S(=O)(=O)N3CCc4ccccc4C3)cc2c1=O`, the entry is “inactive”; as for `CC(C)Cn1c(C2CC(=O)N(c3ccccc3Cl)C2)nc2ccccc21` (stereo not given), “inactive”; as for `CCCCNC(=O)c1cc(-c2ccc(Cl)c(Cl)c2)on1`, “inactive”.
As for `CCCCn1c(SCC(=O)N2CCCC2=O)nc2cc(S(N)(=O)=O)ccc21`, the entry is “inactive”; as for `Cc1ccsc1CN(C(=O)c1oc2ccc(Br)cc2c1C)C1CCS(=O)(=O)C1` (stereo not given), “inactive”; as for `Cc1ccc(OCC(=O)Nc2ccc(Cl)c(-c3nc4ccccc4[nH]3)c2)cc1C`, “inactive”.
Turning to `COC(=O)c1cc2occc2n1Cc1nc(-c2ccc(C)cc2)oc1C`, the Potency result was “inactive”.
As for `O=S(=O)(NCCS(=O)(=O)N1CCN(c2ccccc2)CC1)c1ccc(Cl)cc1`, the entry is “inactive”; as for `O=S(=O)(NCC(c1ccco1)N1CCOCC1)c1cc(F)ccc1F` (stereo not given), “inactive”.
For `CC(=O)N1c2ccc(S(=O)(=O)N3CCCCCC3)cc2CC1C(=O)NCc1ccccc1C` (stereo not given), the Potency entry is “inactive”.
Take `CCC(CC)c1nn2cc(-c3ccccc3)nc2s1`: the Potency entry was “inactive”.
As for `CCOc1cc(CNC(=O)c2sc3ncnc(N(C)C4CCCCC4)c3c2C)ccc1OC`, the entry is “inactive”; as for `COc1ccccc1NC(=O)C(=O)c1cc(C)n(-c2ccccc2F)c1C`, “inactive”.
For the compound `CCc1cccc(C)c1NS(=O)(=O)c1ccc(-c2cc(C)no2)s1`, the Potency entry was “inactive”.
As for `Cc1ccc(NC(=O)CSc2nc3c(c(=O)[nH]2)CN(Cc2ccc4c(c2)OCO4)CC3)cc1C`, the entry is “inactive”; as for `Cc1cc(C)cc(NC(=O)Cn2nc(N3CCN(c4ccccc4)CC3)ccc2=O)c1`, “inactive”.
As for `Cc1ccc(CCNC(=O)C2CCN(c3nnc(-n4cccc4CNc4ccc(C)cc4)s3)CC2)cc1`, the entry is “inactive”; as for `CCOC(=O)c1c(C)[nH]c(CCC(=O)NCCCN2CCN(c3cccc(Cl)c3)CC2)c1C`, “inactive”.
On to `CCOC(=O)C1CCN(c2nc3c(S(=O)(=O)c4ccc(CC)cc4)nnn3c3ccc(Cl)cc23)CC1`, for which the Potency result is “inactive”.
As for `CCOC(=O)c1c(NC(=O)Cc2coc3ccc(CC)cc23)sc2c1CCC2`, the entry is “inactive”.
With `CCOc1ccc(OCC)c(NC(=O)c2c(C)nn(-c3ccccc3)c2-n2cccc2)c1`, the Potency result was “inactive”.
As for `CC1CCN(S(=O)(=O)c2ccc3c(c2)N(CC(=O)NCCc2ccccc2)C(=O)CO3)CC1`, the entry is “inactive”.
For the compound `CCOc1ccc(C2C(C(=O)Nc3ccc(Cl)cc3)=C(C)Nc3nc(C(F)(F)F)nn32)cc1` (stereo not given), the Potency entry is “inactive”.
Turning to `Cc1ccc(C)c(N2CCN(S(=O)(=O)c3ccc4c(c3)C(C(C)C)C(=O)N4)CC2)c1` (stereo not given), the Potency entry was “inactive”.
As for `CCN(CC)c1ccc(NC(=O)Cn2nc3c(cc2=O)CCCC3)c(C)c1`, the entry is “inactive”; as for `COC(=O)c1ccc(NC(=O)CCc2c(C)nc3c(c(C)nn3-c3ccc(C)cc3)c2C)cc1`, “inactive”; as for `CCC1CCCCN1CCCNC(=O)c1cc2c(Cl)nc3ccccc3c2s1` (stereo not given), “inactive and 25.1 µM (active)”.
As for `COc1ccc(CNc2nc(-c3ccc(Cl)cc3)nn2C(=O)c2ccccc2)cc1`, the entry is “inactive”; as for `Cc1nc(SCC(=O)Nc2ccc(C(=O)O)cc2)n[nH]1`, “inactive”.
Consider `CCN(CC)S(=O)(=O)c1ccc2c(c1)N(CC(=O)NCC(C)c1ccccc1)C(=O)CO2` (stereo not given), for which the Potency result is “inactive”.
